The supplement of paper PMC6555819

Assays:
Assay in all cases: PBM binding z-score (relative to random genomic background probes); higher = stronger binding; sequences stand for … in GC…GCGATTGACAGCGTAGAATGAAGG
[1] = tested on: PPARg:RXRa DBDmut IVT, anti-RXR (DBD mutation: RXRa K156A/R161A, NR concentration 270 nM, RXRa partner concentration 90 nM)
Method in brief: (§1)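 Each nuclear receptor dimer, without ligand, was incubated for 1 h on custom Agilent 4×180K protein-binding microarrays. Binding was detected with antibodies against each partner (one per run), and scanned fluorescence was regression-normalized. The binding z-scores are referenced to random human genomic background probes.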

[2] = tested on: PPARg:RXRa IVT, anti-PPARg (NR concentration 270 nM, RXRa partner concentration 90 nM)
Method in brief: as §1

[3] = tested on: PPARg DBDmut:RXRa IVT, anti-PPARg (DBD mutation: PPARg1 K132A/R137A, NR concentration 270 nM, RXRa partner concentration 90 nM)
Method in brief: as §1

[4] = tested on: PPARg DBDmut IVT, anti-PPARg (DBD mutation: PPARg1 K132A/R137A, NR concentration 270 nM)
Method in brief: as §1

[5] = tested on: PPARg homodimer (NR concentration 180 nM)
Method in brief: as §1

[6] = tested on: PXR:RXRa (NR concentration 270 nM, RXRa partner concentration 90 nM)
Method in brief: as §1

[7] = tested on: PXR homodimer (NR concentration 270 nM)
Method in brief: as §1

[8] = tested on: RARa:RXR (NR concentration 270 nM, RXRa partner concentration 90 nM)
Method in brief: as §1

[9] = tested on: RARa homodimer (NR concentration 270 nM)
Method in brief: as §1

[10] = tested on: RARb:RXRa (NR concentration 270 nM, RXRa partner concentration 90 nM)
Method in brief: as §1

| Sequence | PBM binding z-score [1] | PBM binding z-score [2] | PBM binding z-score [3] | PBM binding z-score [4] | PBM binding z-score [5] | PBM binding z-score [6] | PBM binding z-score [7] | PBM binding z-score [8] | PBM binding z-score [9] | PBM binding z-score [10] |
| --- | --- | --- | --- | --- | --- | --- | --- | --- | --- | --- |
| TTACCAAGCTGAAAGGTCGTTGATGCACGCCTTG | -0.529 | 0.156 | -0.407 | -0.623 | 0.193 | 1.72 | -0.0821 | 1.66 | -0.928 | 1.36 |
| CCTACTGGGCCAACGGTCATTGATTCCAATGCTC | 3.68 | 4.73 | -0.311 | -0.326 | 0.249 | -0.304 | 0.00743 | -0.143 | -0.558 | 1.37 |
| ACCTCTAGGTAACAAGTTCAGTGAAAGAGAGGAC | 3.28 | 2.07 | 0.823 | 0.266 | 0.609 | 1.57 | 1.32 | 0.59 | -0.291 | 1.51 |
| CCTACTGGGCCATTCGGAGGTCATTGATCATATG | 4.18 | 3.88 | -0.0532 | -0.182 | 1.81 | 3.79 | 2.38 | 3.45 | -0.323 | 2.54 |
| ATATGTAGGTTTGCTGGGGTCATTCAGACTAGGC | 3.16 | 3.12 | 1.39 | 1.41 | 1.83 | 5.71 | 7.95 | 4.72 | 1 | 2.53 |
| CCTATTAGTTGACCATATGGGCAACCGAAGCTCG | 0.421 | 1.14 | 0.935 | 0.461 | 0.842 | 0.0373 | 0.489 | 0.314 | 1.68 | 0.652 |
| TCTAGTTGGTCACGGAGGTCACGCACGACGGGTA | 2.9 | 4.62 | 1.18 | 2.02 | 3.23 | 4.93 | 1.26 | 5.23 | 1.73 | 4.33 |
| TTACCAAGATGAAAGGTCGTTGATGCACGCCTTG | 0.675 | 1.47 | 0.794 | 0.0757 | 1.13 | 2.08 | 0.245 | 2.24 | 0.444 | 1.55 |
| GCTGCTAGGTCAAGTTGGTCAGCTAACGGGTACG | 4.62 | 4.19 | -0.715 | -0.257 | 1.75 | 1.68 | -0.361 | 2.19 | 0.462 | 4.38 |
| ATCTCTAGGTAACCAAGATCAGTGAATGCCGAAC | 2.88 | 2.67 | 0.887 | 1.13 | 0.619 | 0.0058 | 0.344 | 0.377 | 0.145 | 0.119 |
| TCTTGTAGATCAACACGAGGTTAAGAAAGATCGA | 1.48 | 1.07 | 0.862 | 1 | 0.489 | 1.05 | 0.0696 | 1.27 | 0.374 | 0.536 |
| ATCTCTAGCTAAAGATAGTTCAGTGAATGCAAAT | -0.205 | -0.237 | 1 | 0.169 | 0.538 | 0.463 | 0.542 | 0.855 | 0.543 | 0.329 |
| AGAACGAGAGCAATGAGTTGATAGCACGGGTGGC | 0.0253 | -0.231 | -0.979 | -0.694 | -1.02 | -0.378 | -0.202 | -0.818 | -0.732 | -0.525 |
| TCATACAGGTAAAGGTGAAAGTCGAACGATATGA | 2.37 | 2.45 | 1.8 | 0.696 | 0.957 | 1.03 | 0.178 | 1.82 | 1.18 | 2.19 |
| GATACAGGGCCAGCTAGAGGCCAGAGTATGGAAA | -0.745 | -0.681 | -0.858 | -1.22 | -0.793 | -0.72 | -0.244 | -0.464 | -0.203 | 0.56 |
| TAGACAGGGTCAAAGGCCAGAGTACGAATGTCGA | 0.674 | 3.81 | 1.39 | 0.376 | 1.55 | 4.13 | 0.121 | 5.65 | 0.0319 | 4.28 |
| ATCTCTAGGTAACAAGTTCACTGAAAGAGAGGAC | 3.4 | 3.15 | 1.22 | 1.68 | 1.6 | 2.83 | 2.82 | 2.02 | 0.943 | 2.18 |
| AGAACGAGGCCAATGAGTTGATAGCACGGGTGGC | 1.54 | 0.862 | 0.703 | 0.331 | -0.093 | 0.214 | 0.741 | -0.114 | 0.0259 | 0.946 |
| CCGCCTAGGTCAGGGCCAGTATAGGAGGAACGTT | 0.73 | 1.29 | -1.13 | -2.07 | 0.393 | 0.629 | -0.663 | 1.47 | -0.0818 | 3.43 |
| ACTATTAGTTGATTTAGGGCAACCGATACGACGC | 1.57 | 2.39 | 2.12 | 1.32 | 1.41 | 0.00966 | 0.993 | 0.345 | 1.47 | 0.582 |
| CCTATTAGTTGACCATAAAGGCAACCGAAGCTCG | 0.277 | 0.572 | 0.612 | 1.06 | 1.55 | 0.343 | 1.08 | 0.436 | 2.45 | 0.404 |
| TCTAGTTGGTCACGGAGGTCACATACGACGGGTA | 2.69 | 4.21 | 1.22 | 1.14 | 2.46 | 4.38 | 1.7 | 4.13 | 1.16 | 3.84 |
| AGAATGAGGTTATTAAGACCAGGGAATTGCGGTC | 2.67 | 2.43 | 1.16 | 0.232 | 0.709 | 1.02 | -0.304 | 1.49 | -0.0801 | 1.38 |
